Assay outcomes as filed in PubChem.
Shown is part of a subset that was picked to be rich in hits.
DT40 TDP1 CPT = qHTS for Inhibitors of human tyrosyl-DNA phosphodiesterase 1 (TDP1): qHTS in cells in presence of CPT | chicken DT40 Tdp1-/-;hTDP1 cells + 20 nM CPT, ATP luminescence, 48 h | Potency, µM (top dose mostly 46.2 µM), for the others: at the top dose activity change, negative = growth inhibition, hits mostly inhibitors | actives 12% (n = 420,000) | AID 686979, 2013; further: potency means the concentration at half of the fitted maximal effect; nearly all actives have a fitted effect of over 55% in size
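Chicken DT40 Tdp1-/- cells stably complemented with human TDP1 were seeded at 400 cells/well in medium containing 20 nM camptothecin, exposed to pin-transferred compounds, and grown at 37 °C for at least 48 hr. Viability was read as ATP luminescence.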
HT1080-NT tox = qHTS for induction of synthetic lethality in tumor cells producing 2HG: qHTS for the HT-1080-NT fibrosarcoma cell line. HT-1080-NT fibrosarcoma viability, CellTiter-Glo ATP luminescence, 48 h. Potency, µM (top dose mostly 46.1 µM), inactives show at the highest dose activity, negative = less viability, hits mostly cytotoxic. actives 1.6% (n = 360,000);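 further: NT is the 2HG producing partner of a matched IDH1 knockdown line; potency means the concentration at half of the fitted maximal effect; 0% = DMSO-treated cells and -100% = media-only wells without cells; nearly all actives have a fitted effect of over 55% in size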
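HT-1080-NT; 750 cells/well; 5% FBS RPMI; 48 h compound, 37 degrees C; CellTiter-Glo luminescence; curve fitting and curve-class assignment.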
HT1080 IDH1KD tx = qHTS for induction of synthetic lethality in tumor cells producing 2HG: qHTS for the HT-1080-IDH1KD cell line. actives 2% (n = 360,000). HT-1080 IDH1 knockdown viability, ATP luminescence, 48 h. Potency, µM (series often up to 46.1 µM), without a hit: top-dose activity, negative = toxicity, hits mostly cytotoxic. AID 686971, 2013;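 further: potency means the concentration at half of the fitted maximal effect; 0% = DMSO wells and -100% = cell-free medium wells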
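Cytotoxicity counter-line: IDH1KD HT-1080, 48 h, CellTiter-Glo. Curves classed by r2, magnitude and activity.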
ALOX12 inh = Primary qHTS assay for inhibitors of human arachidonate 12S-lipoxygenase (ALOX12): Round 2; AID 1671190, 2021; purified 12hLO, xylenol orange hydroperoxide absorbance; Potency, µM (doses to about 108 µM), without a hit: top-dose activity change, negative = inhibition, most hits filed as inhibitors; Polyunsaturated fatty acid lipoxygenase ALOX12 (Homo sapiens), P18054; actives 1.1% (n = 580,000); further: potency means the concentration at half of the fitted maximal effect
Target sequence (P18054 whole entry, looked up): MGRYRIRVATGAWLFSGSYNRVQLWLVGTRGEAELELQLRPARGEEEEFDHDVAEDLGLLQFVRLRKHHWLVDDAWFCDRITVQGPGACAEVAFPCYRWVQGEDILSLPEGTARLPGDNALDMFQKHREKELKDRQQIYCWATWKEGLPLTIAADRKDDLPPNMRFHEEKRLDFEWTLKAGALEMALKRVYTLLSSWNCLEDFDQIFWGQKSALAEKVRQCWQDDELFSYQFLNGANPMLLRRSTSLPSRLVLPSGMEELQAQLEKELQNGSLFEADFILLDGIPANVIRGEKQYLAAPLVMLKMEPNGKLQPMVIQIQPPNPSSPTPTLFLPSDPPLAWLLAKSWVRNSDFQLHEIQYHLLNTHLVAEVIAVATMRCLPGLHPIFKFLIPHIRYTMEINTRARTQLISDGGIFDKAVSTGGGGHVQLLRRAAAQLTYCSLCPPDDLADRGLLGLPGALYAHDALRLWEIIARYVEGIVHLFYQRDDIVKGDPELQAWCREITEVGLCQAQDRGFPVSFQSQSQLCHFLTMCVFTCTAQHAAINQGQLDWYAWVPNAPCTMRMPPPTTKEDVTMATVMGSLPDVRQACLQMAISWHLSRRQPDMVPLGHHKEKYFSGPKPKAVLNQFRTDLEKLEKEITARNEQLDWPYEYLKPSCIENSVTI
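Purified human 12hLO (150 nM final) in 25 mM Hepes, 0.01% Triton X-100, pH 7.0 was preincubated 15 min at room temperature with compound. Then 40 uM arachidonic acid was added, 30 min. Hydroperoxide was read by Fe-XO absorbance ratio 573/405 nm.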
DT40 TDP1 no CPT = qHTS for Inhibitors of human tyrosyl-DNA phosphodiesterase 1 (TDP1): qHTS in cells in absence of CPT; DT40 Tdp1-/- hTDP1 cells, no CPT, ATP luminescence, 48 h; AID 686978, 2013; Potency, µM (doses to about 46.2 µM), for the others: top-dose activity change, negative = growth inhibition, hits mostly inhibitors; actives 15% (n = 420,000); further: potency means the concentration at half of the fitted maximal effect; nearly all actives have a fitted effect of over 55% in size
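Luminescent ATP content (CellTiter-Glo) served as the growth readout. Knockout chicken DT40 cells expressing human TDP1 were exposed to compounds without camptothecin for a minimum 48 hr at 37 °C.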
IL1B secr inh = qHTS for Inhibitors of Inflammasome Signaling: IL-1-beta AlphaLISA Primary Screen. THP-1 LPS/ATP IL-1B secretion, AlphaLISA, 16 h; active compounds read low. activity change, % at 57.5 µM. actives 4.7% (n = 360,000). AID 743279, 2014; in the data active means activity change below about -50%; inconclusive means mostly about -30% to -49%
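THP-1 cells pretreated 1 hr with compounds (up to 57.5 uM final), then stimulated with LPS (250 ng/mL final) plus ATP (1.25 mM final); secreted IL-1B measured by AlphaLISA after 16 hr, decreased signal indicating inhibition.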
* = called active by the depositor; [ ] = remark or other dose. Unless noted, the call rests on the fitted dose curve; in most records, active means well fitted curve in the direction sought with a large enough effect; inconclusive means small, poorly fitted or top-dose-only effect, or another doubt; inactive means no such curve, though single readings can be large; an effect the other way counts as inactive or inconclusive. Unless noted, on the % scale 0 is the no-effect control and ±100 the full control effect.

O=C(NCc1nnc2n1CCCC2)[C@H]1CNC[C@H](C(=O)N2CCCC2)C1 was read as ALOX12 inh 21%.
`Cc1cc(OCCCC(=O)NCCc2nnc3ccccn23)ccc1Cl` gave DT40 TDP1 CPT inconclusive, HT1080-NT tox -5%, HT1080 IDH1KD tx -3%, ALOX12 inh -4%, DT40 TDP1 no CPT 16µM* and IL1B secr inh 18.
COc1cc(Nc2c3c(nc4ccccc24)CCC3)cc(OC)c1OC was read as DT40 TDP1 CPT 1.8µM*, HT1080-NT tox 1.5µM*, HT1080 IDH1KD tx 2.1µM*, ALOX12 inh 22%, DT40 TDP1 no CPT 2.1µM* and IL1B secr inh 6.
CCOC(=O)c1c(NC(=O)/C=C/C(=O)O)sc(C)c1-c1ccc(F)cc1 was read as DT40 TDP1 CPT inconclusive, HT1080-NT tox 21µM*, HT1080 IDH1KD tx inconclusive, ALOX12 inh 9%, DT40 TDP1 no CPT inconclusive and IL1B secr inh -101*.
COc1ccc(OC)c(NC(=O)CSC2=Nc3ccccc3C3=NC(CC(=O)NCc4ccc5c(c4)OCO5)C(=O)N23)c1 (configuration not stated) was read as DT40 TDP1 CPT inconclusive, ALOX12 inh inconclusive and DT40 TDP1 no CPT 23µM*.
CCC(c1nnnn1Cc1ccccc1)N(Cc1ccccc1)Cc1cc2cc(C)ccc2[nH]c1=O (configuration not stated) was read as DT40 TDP1 CPT 11µM* and DT40 TDP1 no CPT inconclusive.
O=C(O)c1ccc(N2CCN(C(c3ccccc3)c3ccccc3)CC2)c([N+](=O)[O-])c1 was read as DT40 TDP1 CPT -28%, HT1080-NT tox -6%, HT1080 IDH1KD tx -2%, ALOX12 inh inconclusive, DT40 TDP1 no CPT inconclusive and IL1B secr inh 17.
For COc1ccc(C(=O)/C=C/C(=O)N(Cc2ccc(F)cc2)C(C(=O)NC2CCCCC2)c2ccncc2)c(O)c1 (configuration not stated) the results were DT40 TDP1 CPT inconclusive, HT1080-NT tox -4%, HT1080 IDH1KD tx -10%, DT40 TDP1 no CPT inconclusive and IL1B secr inh -64*.
Screening COc1cc(/C=N\NC(=O)c2sc(N)nc2C)cc(OC)c1OC returned DT40 TDP1 CPT inconclusive, HT1080-NT tox 29%, HT1080 IDH1KD tx 23%, ALOX12 inh 0%, DT40 TDP1 no CPT 13µM* and IL1B secr inh -79*.
`O=C(NCCc1ccccn1)c1cc(-c2ccncc2)nc2ccccc12` gave ALOX12 inh -29%.
For CCN(Cc1ccccn1)C(=O)c1csc2nc(-c3cc(C)ccc3C)cn12 the results were ALOX12 inh 40%.
`COc1cc(/C=N/NC(=S)NC(C)C)ccc1OCC(=O)Nc1c(C)cc(C)cc1C` gave DT40 TDP1 CPT 7.3µM*, HT1080-NT tox -21%, HT1080 IDH1KD tx -21%, ALOX12 inh -27%, DT40 TDP1 no CPT 7.3µM* and IL1B secr inh 28.
Screening CCn1c(NC(=O)/C=C/c2ccc(F)cc2)nc2ccccc21 returned DT40 TDP1 CPT inconclusive, HT1080-NT tox -29%, HT1080 IDH1KD tx -26%, ALOX12 inh 5%, DT40 TDP1 no CPT 23µM* and IL1B secr inh 48.
For CCSc1nnc(C(C)NS(=O)(=O)c2cccc(Cl)c2C)n1C (configuration not stated) the results were DT40 TDP1 CPT -1%[9.04 µM], ALOX12 inh 15% and DT40 TDP1 no CPT -1%.
COc1ccccc1-c1cnc(C(O)c2cc(Cl)cc(Cl)c2)[nH]1 (configuration not stated) was read as DT40 TDP1 CPT 21µM*, HT1080-NT tox 2%, HT1080 IDH1KD tx inconclusive, ALOX12 inh -6%, DT40 TDP1 no CPT inconclusive and IL1B secr inh -5.
`CCOc1ccc(CCN2C(=O)C(=O)N([C@@H](Cc3ccc(O)cc3)CN3CCC[C@@H]3CN3C(=O)C(=O)NC[C@@H]3Cc3ccccc3)C[C@@H]2Cc2ccccc2)cc1` gave DT40 TDP1 CPT inconclusive, HT1080-NT tox inconclusive, HT1080 IDH1KD tx inconclusive, ALOX12 inh -5%, DT40 TDP1 no CPT inconclusive and IL1B secr inh inconclusive.
Screening O=c1c2ccccc2sn1-c1ccccc1F returned DT40 TDP1 CPT 2.6µM*, HT1080-NT tox -9%, HT1080 IDH1KD tx inconclusive, ALOX12 inh inconclusive, DT40 TDP1 no CPT 2.9µM* and IL1B secr inh -107*.
`CCOc1cccc2sc(Nc3nc4ccc(NC(C)=O)cc4s3)nc12` gave DT40 TDP1 CPT 18µM*, HT1080-NT tox inconclusive, HT1080 IDH1KD tx inconclusive, ALOX12 inh -17%, DT40 TDP1 no CPT inconclusive and IL1B secr inh inconclusive.
For C=CC(C)(CCC=C(C)C)OC(=O)c1ccccc1 (configuration not stated) the results were ALOX12 inh -3%[176 µM].
`C=CC(=O)Nc1cc2c(Nc3ccc(F)c(Cl)c3)ncnc2cc1C#CC(C)(C)N1CCN(C)CC1` gave ALOX12 inh -12%[57.4 µM].
`CCc1noc(CN2CCN(c3oc(-c4ccco4)nc3C#N)CC2)n1` gave ALOX12 inh -51%.
`CN(C)CCNC(=O)c1c(CSc2ccc(Cl)cc2)noc1C(=O)NCc1ccccc1` gave DT40 TDP1 CPT 18µM*, HT1080-NT tox 7%, HT1080 IDH1KD tx 9%, ALOX12 inh inconclusive, DT40 TDP1 no CPT 16µM* and IL1B secr inh -4.
Screening CCOc1cc(/C=C/C(=O)O)ccc1OCCO returned DT40 TDP1 CPT 13µM*, HT1080-NT tox 0%, HT1080 IDH1KD tx 0%, ALOX12 inh -9%, DT40 TDP1 no CPT 18µM* and IL1B secr inh 2.
